Results as given in PubChem BioAssay (NCI).
This is part of a sample that, as a whole, favours compounds with a hit. Of some 83,000 tested, about 20% had one in any assay.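 Cells were grown in 96-well plates and exposed to the test compound at a single concentration for 48 hours; results are reported as percent growth, with values below 10 considered active.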 Active and inactive are the calls of the source.

Tests used:
Assay in all cases: NCI-60 one-dose screen, 48 h (100 = growth as untreated, 0 = no growth, -100 = all killed)
Conditions in all cases: 10 µM unless noted
SR leukemia = test system: SR leukemia
RPMI-8226 leukemia = test system: RPMI-8226 leukemia
OVCAR-8 ovarian = test system: OVCAR-8 ovarian
OVCAR-5 ovarian = test system: OVCAR-5 ovarian
OVCAR-4 ovarian = test system: OVCAR-4 ovarian
SK-OV-3 ovarian = test system: SK-OV-3 ovarian
IGROV1 ovarian = test system: IGROV1 ovarian
OVCAR-3 ovarian = test system: OVCAR-3 ovarian
HS 578T breast = test system: HS 578T breast
NCI/ADR-RES ovarian = test system: NCI/ADR-RES ovarian
T-47D breast = test system: T-47D breast
BT-549 breast = test system: BT-549 breast
MDA-MB-435 melanoma = test system: MDA-MB-435 melanoma
SW-620 colon = test system: SW-620 colon
MCF7 breast = test system: MCF7 breast
HCT-116 colon = test system: HCT-116 colon
HCC-2998 colon = test system: HCC-2998 colon
KM12 colon = test system: KM12 colon

Measured: growth

Cc1cc(C(=O)/C=C/c2ccc[nH]2)ccc1-n1ccc(C(F)(F)F)n1
active: RPMI-8226 leukemia -40.1% | OVCAR-3 ovarian 4.46% | BT-549 breast -35% | KM12 colon -14%
inactive: SR leukemia 28.4% | OVCAR-8 ovarian 85.6% | OVCAR-5 ovarian 95.8% | OVCAR-4 ovarian 74.7% | SK-OV-3 ovarian 129% | IGROV1 ovarian 92.3% | HS 578T breast 94.3% | NCI/ADR-RES ovarian 89.3% | T-47D breast 85% | MDA-MB-435 melanoma 97.4% | SW-620 colon 96.6% | MCF7 breast 82.7% | HCT-116 colon 88.5% | HCC-2998 colon 108%

O=C(NCCc1ccccc1)Nc1ccc2cc3ccc(NC(=O)NCCc4ccccc4)cc3nc2c1
inactive: RPMI-8226 leukemia 49.1% | OVCAR-8 ovarian 23.8% | OVCAR-5 ovarian 50.6% | OVCAR-4 ovarian 62.6% | SK-OV-3 ovarian 41.4% | IGROV1 ovarian 48.2% | OVCAR-3 ovarian 19.2% | NCI/ADR-RES ovarian 105% | T-47D breast 29.7% | BT-549 breast 70.6% | KM12 colon 47.7%
active: SR leukemia -30.2% | HS 578T breast -26.2% | MDA-MB-435 melanoma -13.7% | SW-620 colon 1.33% | MCF7 breast 0.969% | HCT-116 colon -32.5% | HCC-2998 colon -8.17%

O=Cc1cc2ccccc2nc1Oc1ccc(C(F)(F)F)cc1
inactive: SR leukemia 23.6% | RPMI-8226 leukemia 33% | OVCAR-8 ovarian 91% | OVCAR-5 ovarian 99.2% | OVCAR-4 ovarian 98.6% | SK-OV-3 ovarian 81.5% | IGROV1 ovarian 68.3% | OVCAR-3 ovarian 96.7% | HS 578T breast 89.7% | NCI/ADR-RES ovarian 92.9% | T-47D breast 83.7% | BT-549 breast 99.7% | MDA-MB-435 melanoma 103% | SW-620 colon 67% | MCF7 breast 48.1% | HCT-116 colon 102% | HCC-2998 colon 108% | KM12 colon 92.4%

COc1cc2nc(-c3ccc(Cl)cc3)cc(OCCCN3CCC(O)CC3)c2cc1OC
inactive: SR leukemia 15.9% | RPMI-8226 leukemia 23.2% | OVCAR-8 ovarian 42.9% | OVCAR-5 ovarian 45.8% | OVCAR-4 ovarian 68.7% | SK-OV-3 ovarian 74.3% | IGROV1 ovarian 33.2% | OVCAR-3 ovarian 71.7% | HS 578T breast 66.9% | NCI/ADR-RES ovarian 44.6% | T-47D breast 44.3% | BT-549 breast 34.9% | SW-620 colon 51.2% | MCF7 breast 48.9% | HCT-116 colon 17.9% | HCC-2998 colon 69.9% | KM12 colon 37.2%
active: MDA-MB-435 melanoma -10.7%

OCc1cnc2ccccc2c1NC1CCCCCC1
inactive: SR leukemia 91.4% | RPMI-8226 leukemia 75% | OVCAR-8 ovarian 84.7% | OVCAR-5 ovarian 100% | OVCAR-4 ovarian 86.3% | SK-OV-3 ovarian 97.7% | IGROV1 ovarian 95.5% | OVCAR-3 ovarian 89.5% | HS 578T breast 90.5% | NCI/ADR-RES ovarian 57.5% | T-47D breast 65% | BT-549 breast 105% | MDA-MB-435 melanoma 91.4% | SW-620 colon 98% | MCF7 breast 73.5% | HCT-116 colon 77.9% | HCC-2998 colon 111% | KM12 colon 96.4%

Cc1cc(C)c(S(=O)(=O)Oc2ccccc2[N+](=O)[O-])c(C)c1
inactive: SR leukemia 15.7% | RPMI-8226 leukemia 24.2% | OVCAR-8 ovarian 29.8% | OVCAR-5 ovarian 43.4% | OVCAR-4 ovarian 42.9% | SK-OV-3 ovarian 41.2% | IGROV1 ovarian 30.2% | T-47D breast 38.8% | BT-549 breast 40.6% | MCF7 breast 13.3% | HCT-116 colon 19.7% | HCC-2998 colon 32.1% | KM12 colon 23%
active: OVCAR-3 ovarian -24.1% | HS 578T breast -16.4% | NCI/ADR-RES ovarian 8.3% | MDA-MB-435 melanoma -2.54% | SW-620 colon 8.04%

CCN(CC)CCCC(C)Nc1cc(O)cc2cccnc12 (stereo unspecified)
inactive: SR leukemia 132% | RPMI-8226 leukemia 97.3% | OVCAR-8 ovarian 101% | OVCAR-5 ovarian 105% | OVCAR-4 ovarian 84.2% | SK-OV-3 ovarian 119% | IGROV1 ovarian 154% | OVCAR-3 ovarian 90.2% | HS 578T breast 73.9% | NCI/ADR-RES ovarian 102% | T-47D breast 110% | BT-549 breast 105% | MDA-MB-435 melanoma 106% | SW-620 colon 97.2% | MCF7 breast 95% | HCT-116 colon 87.6% | HCC-2998 colon 96.4% | KM12 colon 105%

COc1ccccc1/C(C)=N/NC(=O)CSc1nc2ccccc2c(=O)n1Cc1ccc(S(N)(=O)=O)cc1
inactive: SR leukemia 96.1% | RPMI-8226 leukemia 99.5% | OVCAR-8 ovarian 98.7% | OVCAR-5 ovarian 97.9% | OVCAR-4 ovarian 94.9% | SK-OV-3 ovarian 115% | IGROV1 ovarian 102% | OVCAR-3 ovarian 108% | HS 578T breast 85.4% | NCI/ADR-RES ovarian 99.5% | T-47D breast 97.6% | BT-549 breast 99.3% | MDA-MB-435 melanoma 103% | SW-620 colon 100% | MCF7 breast 89.2% | HCT-116 colon 95.9% | HCC-2998 colon 95.9% | KM12 colon 102%

COc1cc2oc(-c3cccc(C(=O)Nc4ccccc4)c3)cc(=O)c2c(O)c1OC
inactive: SR leukemia 95.7% | RPMI-8226 leukemia 83.5% | OVCAR-8 ovarian 15.4% | OVCAR-5 ovarian 94.4% | SK-OV-3 ovarian 15% | IGROV1 ovarian 85.4% | OVCAR-3 ovarian 70.1% | HS 578T breast 11.1% | NCI/ADR-RES ovarian 79.1% | T-47D breast 55.8% | BT-549 breast 60.1% | MDA-MB-435 melanoma 58.3% | SW-620 colon 94.3% | MCF7 breast 78.1% | HCT-116 colon 46.3% | HCC-2998 colon 89.7% | KM12 colon 57.8%
active: OVCAR-4 ovarian -20.2%

OCc1cnccc1NCCCOc1ccccc1
inactive: SR leukemia 99.9% | RPMI-8226 leukemia 100% | OVCAR-8 ovarian 102% | OVCAR-5 ovarian 113% | OVCAR-4 ovarian 102% | SK-OV-3 ovarian 114% | IGROV1 ovarian 110% | OVCAR-3 ovarian 107% | HS 578T breast 98.7% | NCI/ADR-RES ovarian 102% | T-47D breast 101% | BT-549 breast 108% | MDA-MB-435 melanoma 110% | SW-620 colon 98.3% | MCF7 breast 92.1% | HCT-116 colon 100% | HCC-2998 colon 97.1% | KM12 colon 106%

O=C1c2ccc3c4c(ccc(c24)C(=O)N1CCCNCc1ccccc1Cl)C(=O)N(CCCNCc1ccccc1Cl)C3=O
inactive: SK-OV-3 ovarian 28.3%
active: SR leukemia -34.4% | RPMI-8226 leukemia -28.9% | OVCAR-8 ovarian -38.3% | OVCAR-5 ovarian -39.2% | OVCAR-4 ovarian -96.6% | IGROV1 ovarian -34.1% | OVCAR-3 ovarian -64.4% | HS 578T breast -22.9% | NCI/ADR-RES ovarian -12.3% | T-47D breast -25.5% | BT-549 breast -69% | MDA-MB-435 melanoma -43.7% | SW-620 colon -82.7% | MCF7 breast -78.2% | HCT-116 colon -6.85% | HCC-2998 colon -85.5% | KM12 colon -72.5%

CCC(CC)NCC(C)(C)O
inactive: SR leukemia 93.4% | RPMI-8226 leukemia 107% | OVCAR-8 ovarian 99% | OVCAR-5 ovarian 108% | OVCAR-4 ovarian 105% | SK-OV-3 ovarian 110% | IGROV1 ovarian 98% | OVCAR-3 ovarian 119% | HS 578T breast 107% | NCI/ADR-RES ovarian 106% | T-47D breast 123% | BT-549 breast 106% | MDA-MB-435 melanoma 108% | SW-620 colon 107% | MCF7 breast 97.9% | HCT-116 colon 103% | HCC-2998 colon 92.2% | KM12 colon 104%

CCCCCCCCO/N=C\c1c2c(O)c3c(O)c(C)c4c(c3c1O)C(=O)C(C)(O/C=C\C(OC)C(C)C(OC(C)=O)C(C)C(O)C(C)C(O)C(C)/C=C\C=C(\C)C(=O)N2)O4 (stereo unspecified)
active: SR leukemia 6.26% | RPMI-8226 leukemia 9.95% | HS 578T breast -2.52%
inactive: OVCAR-8 ovarian 24% | OVCAR-5 ovarian 48.8% | OVCAR-4 ovarian 29.4% | SK-OV-3 ovarian 30.5% | IGROV1 ovarian 23.4% | OVCAR-3 ovarian 22.2% | NCI/ADR-RES ovarian 32.1% | T-47D breast 30.5% | BT-549 breast 45.9% | MDA-MB-435 melanoma 13.5% | SW-620 colon 15.1% | MCF7 breast 21.7% | HCT-116 colon 11.6% | HCC-2998 colon 14.7% | KM12 colon 17.1%

CCCCCCNC(=O)Oc1ccc(/C(=C(\C)c2ccccc2)c2ccc(OCCCN(C)C)cc2)cc1
active: SR leukemia 2.09%
inactive: RPMI-8226 leukemia 81.6% | OVCAR-8 ovarian 86.9% | OVCAR-5 ovarian 85.5% | OVCAR-4 ovarian 86.9% | SK-OV-3 ovarian 95.6% | IGROV1 ovarian 80.4% | OVCAR-3 ovarian 89.7% | HS 578T breast 74% | NCI/ADR-RES ovarian 81% | T-47D breast 46.2% | BT-549 breast 85.4% | MDA-MB-435 melanoma 48.3% | SW-620 colon 92.4% | MCF7 breast 21.3% | HCT-116 colon 47.1% | HCC-2998 colon 86.7% | KM12 colon 74.3%

CCNC(=O)Oc1ccc(/C(=C(\C)c2ccccc2)c2ccc(OCCN(CC)CC)cc2)cc1
inactive: SR leukemia 26.1% | RPMI-8226 leukemia 74.6% | OVCAR-8 ovarian 78.3% | OVCAR-5 ovarian 88.2% | OVCAR-4 ovarian 80.8% | SK-OV-3 ovarian 83.9% | IGROV1 ovarian 84.3% | OVCAR-3 ovarian 93.7% | HS 578T breast 69% | NCI/ADR-RES ovarian 85% | T-47D breast 46.3% | BT-549 breast 76.1% | MDA-MB-435 melanoma 71% | SW-620 colon 82.6% | MCF7 breast 28.8% | HCT-116 colon 55.7% | HCC-2998 colon 91.5% | KM12 colon 72.1%

CCN(Cc1ccccc1)c1ccc(C=O)cc1
inactive: SR leukemia 90.3% | RPMI-8226 leukemia 90.4% | OVCAR-8 ovarian 97.8% | OVCAR-5 ovarian 93.1% | OVCAR-4 ovarian 85.8% | SK-OV-3 ovarian 103% | IGROV1 ovarian 96.1% | OVCAR-3 ovarian 97.9% | HS 578T breast 120% | NCI/ADR-RES ovarian 101% | T-47D breast 78.6% | BT-549 breast 95.1% | MDA-MB-435 melanoma 107% | SW-620 colon 97.9% | MCF7 breast 96% | HCT-116 colon 91.3% | HCC-2998 colon 93.7% | KM12 colon 106%

C=C1C(=O)O[C@H]2[C@H]1CC/C(CNC(=O)c1cccc3ccccc13)=C\CC[C@@]1(C)O[C@@H]21
inactive: SR leukemia 16.5% | OVCAR-8 ovarian 43.5% | OVCAR-5 ovarian 68.8% | OVCAR-4 ovarian 63.2% | SK-OV-3 ovarian 110% | IGROV1 ovarian 31.3% | OVCAR-3 ovarian 24.8% | HS 578T breast 69.9% | NCI/ADR-RES ovarian 80.9% | T-47D breast 46% | BT-549 breast 46.9% | MDA-MB-435 melanoma 40.2% | SW-620 colon 16.5% | MCF7 breast 24.4% | HCC-2998 colon 88% | KM12 colon 83.2%
active: RPMI-8226 leukemia 2.93% | HCT-116 colon -21.6%
